# According to PubChem BioAssay (NCATS):
# Where “and” joins values, the source holds several entries; their conditions need not be identical. Identical values can stand only once. Records with an inconclusive call do not appear. A call without a number means that no potency is given here. The source holds several records for some structures; these can differ, active in one and inactive in another. Calls of active or inactive are those of the source. Unless noted, the call rests on the fitted dose curve.
# Columns and labels:
# [1] = Primary qHTS to identify inhibitors of SARS-CoV-2 cell entry (AID 1645846); further: nearly all actives have a fitted effect of over 45% in size; further: potency means the concentration at half of the fitted maximal effect
# How it was run: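 Using luciferase-reporting pseudoviruses carrying Wuhan-Hu-1 spike, the screen tracks entry into stably ACE2-expressing cells over 48 hr. Activity is expressed relative to spike particles versus particles lacking any fusion protein.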
# Papain (Carica papaya) = Papain (Carica papaya) (UniProt P00784); test: Primary qHTS assay for inhibitors of the protease papain (AID 1645873; active means well fitted curve in the direction sought with a large enough effect; an effect the other way counts as inactive or inconclusive;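 further: papain turnover of Z-FR-AMC read as the AMC fluorescence gain over 10 min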)
# [2] = Primary qHTS for inhibitors of nuclear receptor binding SET domain protein 2 (NSD2) in an isogenic RCH-ACV NSD2 p.E1099K mutant (9B) (AID 1645876; active means well fitted curve in the direction sought with a large enough effect; an effect the other way counts as inactive or inconclusive; further: nearly all actives have a fitted effect of over 70% in size; further: potency means the concentration at half of the fitted maximal effect)
# [3] = Primary qHTS for inhibitors of nuclear receptor binding SET domain protein 2 (NSD2) in an RCH-ACV wild type WT cells (2C) (AID 1645877; active means well fitted curve in the direction sought with a large enough effect; an effect the other way counts as inactive or inconclusive; further: nearly all actives have a fitted effect of over 70% in size; further: potency means the concentration at half of the fitted maximal effect)
# [4] = activity change, negative = inhibition: at 57.1 µM (top of the series) unless noted
# Sequence of Papain (Carica papaya) (P00784 whole entry, looked up, the tested form may be a part): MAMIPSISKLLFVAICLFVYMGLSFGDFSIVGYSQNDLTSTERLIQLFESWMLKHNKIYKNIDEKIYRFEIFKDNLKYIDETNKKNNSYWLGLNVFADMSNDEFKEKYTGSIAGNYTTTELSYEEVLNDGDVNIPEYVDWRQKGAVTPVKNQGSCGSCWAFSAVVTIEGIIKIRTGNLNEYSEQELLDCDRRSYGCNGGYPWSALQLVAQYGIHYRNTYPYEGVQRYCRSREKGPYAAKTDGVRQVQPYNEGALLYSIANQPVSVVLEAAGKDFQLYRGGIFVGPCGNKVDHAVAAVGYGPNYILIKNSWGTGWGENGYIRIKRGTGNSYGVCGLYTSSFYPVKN
structure (smiles),measurement,setting,value
O=C(O)c1cn(C2CC2)c2cc(N3CCNCC3)c(F)cc2c1=O,"activity change, negative = inhibition","[1]; SARS-CoV-2 pseudovirus cell entry assay, luminescence, at 11.3 µM (top of the series)",-1.6%
same,"activity change, negative = inhibition","[1]; SARS-CoV-2 pseudovirus cell entry assay, luminescence, at 57.1 µM (top of the series)",4.56%
CC(=O)O[C@]1(C(C)=O)CC[C@H]2[C@@H]3C=C(C)C4=CC(=O)CC[C@]4(C)[C@H]3CC[C@@]21C,Potency,[1]; [4],inactive
same,"activity change, negative = inhibition",[1]; [4],-12.1%
CC(C)C[C@H](NC(=O)[C@H](CCc1ccccc1)NC(=O)CN1CCOCC1)C(=O)N[C@@H](Cc1ccccc1)C(=O)N[C@@H](CC(C)C)C(=O)[C@@]1(C)CO1,"activity change, negative = inhibition",[1]; [4],-96% and -97.8%
NNc1nncc2ccccc12,Potency,[1]; [4],inactive
same,"activity change, negative = inhibition",[1]; [4],83.2% [at 27.1 µM]
C=C(c1ccc(C(=O)O)cc1)c1cc2c(cc1C)C(C)(C)CCC2(C)C,Potency,[1]; [4],inactive
same,"activity change, negative = inhibition",[1]; [4],-6.82%
CS(=O)(=O)OCCCCOS(C)(=O)=O,Potency,[1]; [4],inactive
same,"activity change, negative = inhibition",[1]; [4],-16.9%
CCCC(CCC)C(=O)O,Potency,[1]; [4],inactive
same,"activity change, negative = inhibition",[1]; [4],-12.6%
Cc1ccc(C)c(OCCCC(C)(C)C(=O)O)c1,Potency,[1]; [4],inactive
same,"activity change, negative = inhibition",[1]; [4],-8.37%
NC(=O)NO,Potency,[1]; [4],inactive
same,"activity change, negative = inhibition",[1]; [4],-10.4%
CCN(CCO)CCCC(C)Nc1ccnc2cc(Cl)ccc12 (stereo not given),"activity change, negative = inhibition",[1]; [4],-16.5% [at 5.25 µM]
same,outcome,[1]; [4],inactive [at 5.25 µM]
CC(C)NCC(O)c1ccc(O)c(O)c1 (stereo not given),Potency,[1]; [4],inactive
same,"activity change, negative = inhibition",[1]; [4],-10.8%
COC(=O)[C@@H]1CC2=CC(=O)CC[C@]2(C)[C@@]23O[C@@H]2C[C@@]2(C)[C@@H](CC[C@@]24CCC(=O)O4)[C@H]13,Potency,[1]; [4],inactive
same,"activity change, negative = inhibition",[1]; [4],-17.3%
NC12CC3CC(CC(C3)C1)C2,Potency,[1]; [4],inactive
same,"activity change, negative = inhibition",[1]; [4],-26.7%
Cc1ccccc1N1C(=O)c2cc(S(N)(=O)=O)c(Cl)cc2NC1C (stereo not given),Potency,[1]; [4],inactive
same,"activity change, negative = inhibition",[1]; [4],-97.4%
CN(C)c1nc(N(C)C)nc(N(C)C)n1,Potency,[1]; [4],inactive
same,"activity change, negative = inhibition",[1]; [4],-16.8%
COc1ccc(C(CN(C)C)C2(O)CCCCC2)cc1 (stereo not given),Potency,[1]; [4],inactive
same,Potency,Papain (Carica papaya),inactive
same,Potency,[2],inactive
Cc1cccc(C)c1NC(=O)CN1CCCC1=O,"activity change, negative = inhibition",[1]; [4],-12.8%
same,Potency,Papain (Carica papaya),inactive
same,Potency,[2],inactive
CO[C@@]12[C@H](COC(N)=O)C3=C(C(=O)C(C)=C(N)C3=O)N1C[C@@H]1N[C@@H]12,Potency,[1]; [4],4.47 µM (active)
same,"activity change, negative = inhibition",[1]; [4],-40.7%
C#CCN(C)[C@H](C)Cc1ccccc1,Potency,[1]; [4],inactive
same,"activity change, negative = inhibition",[1]; [4],-14%
same,Potency,[2],inactive
Cc1cccc(C)c1NC1=NCCCS1,"activity change, negative = inhibition",[1]; [4],-11.5%
same,Potency,Papain (Carica papaya),inactive
same,Potency,[2],inactive
O=[N+]([O-])c1cc([As](=O)(O)O)ccc1O,"activity change, negative = inhibition",[1]; [4],-27.8%
same,Potency,[2],inactive
C=C(C)[C@H]1Cc2c(ccc3c2O[C@@H]2COc4cc(OC)c(OC)cc4[C@@H]2C3=O)O1,"activity change, negative = inhibition",[1]; [4],-94.7%
same,Potency,Papain (Carica papaya),inactive
same,Potency,[2],188 nM (active)
same,Potency,[3],150 nM (active)
NN=C(N)N,"activity change, negative = inhibition",[1]; [4],4.5%
same,Potency,Papain (Carica papaya),inactive
same,Potency,[2],inactive
NCC(O)c1ccc(O)cc1 (stereo not given),Potency,[1]; [4],inactive
same,Potency,Papain (Carica papaya),inactive
NCC1(CC(=O)O)CCCCC1,"activity change, negative = inhibition",[1]; [4],1.13%
same,Potency,Papain (Carica papaya),inactive
same,Potency,[2],inactive
same,Potency,[3],inactive
C[C@](N)(Cc1ccc(O)c(O)c1)C(=O)O,Potency,[1]; [4],inactive
same,"activity change, negative = inhibition",[1]; [4],-1.67%
CCC1=C[C@@H]2CN(C1)Cc1c([nH]c3ccccc13)[C@@](C(=O)OC)(c1cc3c(cc1OC)N(C)[C@H]1[C@@](O)(C(=O)OC)[C@H](OC(C)=O)[C@]4(CC)C=CCN5CC[C@]31[C@@H]54)C2,Potency,[1]; [4],2.82 µM (active)
same,"activity change, negative = inhibition",[1]; [4],-90.3%
COC[C@H]1OC(=O)c2coc3c2[C@@]1(C)C1=C(C3=O)C2CCC(=O)[C@@]2(C)C[C@H]1OC(C)=O (stereo not given in full),"activity change, negative = inhibition",[1]; [4],3.38%
same,Potency,Papain (Carica papaya),inactive
same,Potency,[2],1.84 µM (active) and 7.42 µM (active)
same,Potency,[3],2.59 µM (active) and 18.3 µM (active) and 7.42 µM (active)
CN(C)[C@@H]1C(=O)C(C(N)=O)=C(O)[C@@]2(O)C(=O)C3=C(O)c4c(O)cccc4[C@@](C)(O)[C@H]3C[C@@H]12,Potency,[1]; [4],inactive
same,Potency,[2],inactive
CCCN[C@H]1CCc2nc(N)sc2C1,Potency,[1]; [4],inactive
same,"activity change, negative = inhibition",[1]; [4],-3.81%
O=P1(NCCCl)OCCCN1CCCl (stereo not given),Potency,[1]; [4],inactive
same,"activity change, negative = inhibition",[1]; [4],-11%
same,Potency,[2],inactive
Oc1ccccc1-c1ccccc1,Potency,[1]; [4],inactive
same,Potency,[2],inactive
CNCC(O)c1ccc(O)cc1 (stereo not given),"activity change, negative = inhibition",[1]; [4],-17.4%
same,Potency,Papain (Carica papaya),inactive
same,Potency,[2],inactive
C=CCN1CC[C@]23c4c5ccc(O)c4O[C@H]2C(=O)CC[C@@]3(O)[C@H]1C5,"activity change, negative = inhibition",[1]; [4],2.17%
same,Potency,[2],inactive
